Common to all, as to assay: NCI-60 one-dose screen, 48 h (100 = growth as untreated, 0 = no growth, -100 = all killed)
Experiment [1] relates to HT29 colon. The settings on record: 10 µM unless noted.
For experiment [2], the system named is SNB-75 CNS. Conditions: 10 µM unless noted.
For experiment [3], the system named is SNB-19 CNS. The settings on record: 10 µM unless noted.
Experiment [4] relates to U251 CNS. The settings on record: 10 µM unless noted.
For experiment [5], the system named is PC-3 prostate. Conditions: 10 µM unless noted.
The subject of experiment [6] is SK-MEL-5 melanoma. The settings on record: 10 µM unless noted.
Experiment [7] has as its system UACC-62 melanoma. The settings on record: 10 µM unless noted.
Experiment [8] concerns LOX IMVI melanoma. The settings on record: 10 µM unless noted.
Experiment [9] relates to SK-MEL-28 melanoma. Conditions: 10 µM.
Experiment [10] has as its system SK-MEL-2 melanoma. Conditions: 10 µM unless noted.
Experiment [11] concerns EKVX NSCLC. The settings on record: 10 µM unless noted.
Experiment [12] deals with SN12C renal. The settings on record: 10 µM unless noted.
Experiment [13] has as its system TK-10 renal. The settings on record: 10 µM unless noted.
For experiment [14], the system named is ACHN renal. Conditions: 10 µM unless noted.
Experiment [15] concerns CAKI-1 renal. Conditions: 10 µM unless noted.
Experiment [16] has as its system A498 renal. The settings on record: 10 µM unless noted.
For experiment [17], the system named is CCRF-CEM leukemia. Conditions: 10 µM unless noted.
The test system of experiment [18] is MOLT-4 leukemia. The settings on record: 10 µM unless noted.
In experiment [19] the test system is SR leukemia. The settings on record: 10 µM unless noted.
For experiment [20], the system named is UO-31 renal. Conditions: 10 µM unless noted.

Compounds without any hit were thinned out: in the full panel of roughly 83,000, 20% have a hit.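 Method: cells in 96-well plates; compound added at one concentration; 48 h incubation; percent growth measured; values under 10 scored active.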 A number with no mark means an inactive call. The source made the active and inactive calls.

Take `NCCOc1ccccc1/C=C1\c2ccccc2-c2ccc([N+](=O)[O-])cc21`: the growth in experiment [1] was -59.7% (active); in experiment [2] it was -5.59% (active); in experiment [3], 10.6%; in [4] it was -74.1% (active); in [5], 36.8%; in experiment [6], 30.1%. The growth in [7] was 20.7%; in [8] it was -93.8% (active); in experiment [9] it was 48%; in experiment [10] it was 78.3%; in experiment [11] it was 54.9%; in experiment [12] it was -17.9% (active). The growth was -1.56% (active) in experiment [13]; -73.6% (active) in experiment [14]; 1.27% (active) in experiment [15]; 25.1% in experiment [16]; 0.81% (active) in experiment [17]; -14.1% (active) in [18]. The growth in experiment [19] was -23.7% (active).

Take `COc1cc(C(=O)Nc2ccc(-c3nc4ccccc4[nH]3)cc2)cc(OC)c1OC`: the growth in experiment [1] is 14.8%; in experiment [2] it was 42.9%; in [3], 53.8%; in experiment [4], 25%; in [5] it was 52.5%; in experiment [6], 65.7%. Moreover, the growth in experiment [7] was 47.2%; in experiment [8], 36%; in experiment [9], 50%; in experiment [10], 105%; in experiment [12], 45.4%; in experiment [20], 49.5%. Moreover, the growth in experiment [13] was 60.1%; in [14] it was 61.9%; in experiment [15], 55.9%; in [16], 37.6%; in experiment [17] it was 36.5%; in [18], 41.3%.

Turning to `Cc1ccc(C2CC(c3ccc(Nc4nc(NCCO)nc(Nc5ccc(Cl)cc5)n4)cc3)=NN2c2cc(Cl)cc(Cl)c2)cc1` (stereo unspecified), the growth in [1] was 107%; in experiment [2], 85.2%; in experiment [3], 106%; in experiment [4] it was 97.4%; in experiment [5], 98.9%; in experiment [6] it was 92.4%. Besides, the growth in experiment [7] was 89.5%; in experiment [8] it was 98.7%; in experiment [9], 105%; in experiment [10] it was 122%; in experiment [11], 82.7%; in experiment [12] it was 96.4%. The growth was 113% in [13]; 95.3% in experiment [14]; 73.5% in [15]; 79.1% in [16]; 96.8% in experiment [17]; 93.7% in [18]. For the same compound, the growth in experiment [19] was 107%.

For `CCCCC(O)(c1ccc(Cl)cc1)C(CN1CCOCC1)c1ccc(Cl)cc1` (stereo unspecified), the growth in experiment [1] is 53.7%; in experiment [2], 39.6%; in [3] it was 60.1%; in [4], 23.1%; in [5] it was 17.6%; in [6], 13.3%. The growth was 31.1% in experiment [7]; 33.9% in experiment [8]; 54.1% in experiment [9]; 50.1% in [10]; 9.55% (active) in experiment [12]; 16.1% in experiment [20]. The growth in experiment [13] is 52.9%; in [14], 33.2%; in experiment [15], 26.5%; in [16], 36%; in experiment [17], 22.3%; in experiment [18], 6.34% (active).

For the compound `COc1cc(C(=O)NN=C2c3ccccc3-c3ccccc32)cc(OC)c1OC`, the growth was 5.22% (active) in experiment [1]; 14.2% in experiment [2]; 42.4% in experiment [3]; 20.9% in experiment [4]; 31% in experiment [5]; 7.14% (active) in experiment [6]. In addition, the growth in experiment [7] is 44.2%; in experiment [8] it was 28.7%; in experiment [9], 46.6%; in experiment [10], 6.51% (active); in [12] it was 41.6%; in experiment [20] it was 46.5%. Besides, the growth was 55.5% in experiment [13]; 46.4% in experiment [14]; 24.6% in experiment [15]; 6.68% (active) in [16]; 25.5% in experiment [17]; 39.3% in experiment [18].

Consider `COC(=O)c1cc2c(n1Cc1ccccc1)-c1oncc1CCC2`, for which the growth was 30.9% in experiment [1]; 67.2% in experiment [2]; 81.8% in experiment [3]; 68.6% in experiment [4]; 77.4% in experiment [5]; 58.6% in [6]. Further, the growth in experiment [7] is 49.7%; in experiment [8] it was 67.8%; in [9], 62.5%; in [10], 47.7%; in experiment [12], 73.2%; in experiment [20], 79.9%. Also, the growth in experiment [13] is 102%; in experiment [14] it was 79.8%; in experiment [15], 78.7%; in experiment [16] it was 53.8%; in experiment [17], 61.7%; in [18], 61.7%.

As for `COc1cc(/C=C2\CN(C)C/C(=C\c3cc(CN4CCCC4)c(O)c(OC)c3)C2=O)cc(CN2CCCC2)c1O`, the growth is 25.6% in experiment [1]; 75.3% in [2]; 74.7% in [3]; 25.8% in experiment [4]; 76.8% in [5]; 89.3% in experiment [6]. Moreover, the growth in [7] was 81.7%; in [8], 26.3%; in experiment [9], 90.7%; in experiment [10], 92.1%; in [11] it was 83.9%; in experiment [12], 53.6%. The growth in [13] is 101%; in experiment [14], 79%; in experiment [15], 99.6%; in experiment [16], 98.2%; in experiment [17], 34.1%; in [18], 57.6%. The growth in experiment [19] is 38.7%.

As to `COc1ccc(/C=C2\N=C(c3ccccc3)N(c3ccc(-c4nc5ccc(C)cc5s4)cc3)C2=O)cc1`, the growth in experiment [1] was 88.9%; in [2], 69.9%; in experiment [3], 84.3%; in experiment [4], 81.2%; in [5], 63.1%; in experiment [6] it was 85.3%. Moreover, the growth in experiment [7] is 73.2%; in experiment [8] it was 98.2%; in experiment [9], 114%; in experiment [10] it was 85.2%; in experiment [12] it was 64.3%; in experiment [20], 34.2%. Also, the growth was 104% in experiment [13]; 80.7% in [14]; 61.9% in experiment [15]; 93.6% in experiment [16]; 61.9% in [17]; 45.9% in experiment [18].

With `Cc1ccc(Nc2nc(N)c3ccccc3n2)cc1Cl`, the growth in [1] is 27.4%; in experiment [2], 95.2%; in experiment [3] it was 84.4%; in experiment [4] it was 61.8%; in [5] it was 60.4%; in experiment [6], 60.2%. The growth is 53.9% in experiment [7]; 40.4% in experiment [8]; 102% in [9]; 50.9% in [10]; 65.4% in [12]; 57.2% in [20]. Further, the growth in [13] is 81.5%; in [14], 64.4%; in experiment [15] it was 39.7%; in experiment [16], 72.3%; in experiment [17] it was 48.3%; in experiment [18], 48.9%. For the same compound, in experiment [19], the growth is 1.13% (active).

Source of the values: PubChem BioAssay (NCI).
